# Source: the supplement of paper PMC8728848
# The full list was thinned out, with the strongest signals kept by preference.
# B1: AFCNVH (Aspergillus fumigatus) (protein)
# chain: MSLRGFHTTCDTIVLKDKHILSSRCKRPDGTYSFSEIDLNDCLGNNNGKFVWGGESFVDSASQVNLALEGGEGRPMLHAQLNDWHGSVQSASVNLGECIQNEAGGLEYMHC
# Key:
# Assay in all cases: glycan array binding signal (z-score within array); higher = stronger binding
# Conditions in all cases: glycan notation: IUPAC condensed, linker removed
# [1] = molecular target: GlcNAc(b1-2)[GlcNAc(b1-6)]Man(a1-6)[GlcNAc(b1-2)Man(a1-3)]Man(b1-4)GlcNAc(b1-4)GlcNAc
# Outline: (§1)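 The binding signal is a Z-score computed within each array. Data were drawn from 3228 arrays in the Consortium for Functional Glycomics database, restricted to those with a known protein sequence. Scores were averaged over arrays of the same protein sequence at different concentrations or buffers, and over linkers, and negative values can be taken as non-binding.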
# GlcNAc(b1-3)Gal(b1-4)Glc = molecular target: GlcNAc(b1-3)Gal(b1-4)Glc
# Outline: as §1
# [2] = molecular target: GlcNAc(b1-3)Gal(b1-4)GlcNAc(b1-3)Gal(b1-4)GlcNAc(b1-2)[GlcNAc(b1-3)Gal(b1-4)GlcNAc(b1-3)Gal(b1-4)GlcNAc(b1-6)]Man(a1-6)[GlcNAc(b1-3)Gal(b1-4)GlcNAc(b1-3)Gal(b1-4)GlcNAc(b1-2)Man(a1-3)]Man(b1-4)GlcNAc(b1-4)[Fuc(a1-6)]GlcNAc
# Outline: as §1
# [3] = molecular target: GlcNAc(b1-3)Gal(b1-4)GlcNAc(b1-3)Gal(b1-4)GlcNAc(b1-3)Gal(b1-4)GlcNAc(b1-2)Man(a1-3)[GlcNAc(b1-3)Gal(b1-4)GlcNAc(b1-3)Gal(b1-4)GlcNAc(b1-3)Gal(b1-4)GlcNAc(b1-2)Man(a1-6)]Man(b1-4)GlcNAc(b1-4)GlcNAc
# Outline: as §1
# [4] = molecular target: GlcNAc(b1-3)Gal(b1-4)GlcNAc(b1-3)Gal(b1-4)GlcNAc(b1-3)Gal(b1-4)GlcNAc(b1-2)[GlcNAc(b1-3)Gal(b1-4)GlcNAc(b1-3)Gal(b1-4)GlcNAc(b1-3)Gal(b1-4)GlcNAc(b1-6)]Man(a1-6)[GlcNAc(b1-3)Gal(b1-4)GlcNAc(b1-3)Gal(b1-4)GlcNAc(b1-3)Gal(b1-4)GlcNAc(b1-2)Man(a1-3)]Man(b1-4)GlcNAc(b1-4)[Fuc(a1-6)]GlcNAc
# Outline: as §1
# [5] = molecular target: GlcNAc(b1-3)Gal(b1-4)GlcNAc(b1-3)Gal(b1-4)GlcNAc(b1-3)Gal(b1-4)GlcNAc(b1-3)Gal(b1-4)GlcNAc(b1-2)Man(a1-3)[GlcNAc(b1-3)Gal(b1-4)GlcNAc(b1-3)Gal(b1-4)GlcNAc(b1-3)Gal(b1-4)GlcNAc(b1-3)Gal(b1-4)GlcNAc(b1-2)Man(a1-6)]Man(b1-4)GlcNAc(b1-4)[Fuc(a1-6)]GlcNAc
# Outline: as §1
# [6] = molecular target: GlcNAc(b1-3)Gal(b1-4)GlcNAc(b1-3)Gal(b1-4)GlcNAc(b1-3)Gal(b1-4)GlcNAc(b1-3)Gal(b1-4)GlcNAc(b1-2)[GlcNAc(b1-3)Gal(b1-4)GlcNAc(b1-3)Gal(b1-4)GlcNAc(b1-3)Gal(b1-4)GlcNAc(b1-3)Gal(b1-4)GlcNAc(b1-6)]Man(a1-6)[GlcNAc(b1-3)Gal(b1-4)GlcNAc(b1-3)Gal(b1-4)GlcNAc(b1-3)Gal(b1-4)GlcNAc(b1-3)Gal(b1-4)GlcNAc(b1-2)Man(a1-3)]Man(b1-4)GlcNAc(b1-4)[Fuc(a1-6)]GlcNAc
# Outline: as §1
# [7] = molecular target: GlcNAc(b1-3)[GlcNAc(b1-4)][GlcNAc(b1-6)]GlcNAc
# Outline: as §1
# [8] = molecular target: GlcNAc(b1-4)GlcNAc(b1-4)GlcNAc(b1-4)GlcNAc(b1-4)GlcNAc
# Outline: as §1
# GlcNAc(b1-6)GalNAc = molecular target: GlcNAc(b1-6)GalNAc
# Outline: as §1
# [9] = molecular target: Kdn(a2-3)Gal(b1-4)[Fuc(a1-3)]GlcNAc
# Outline: as §1
# [10] = molecular target: Man(a1-2)Man(a1-3)[Man(a1-2)Man(a1-6)]Man(a1-6)[Man(a1-2)Man(a1-2)Man(a1-3)]Man(b1-4)GlcNAc(b1-4)GlcNAc
# Outline: as §1
# Man(b1-4)GlcNAc = molecular target: Man(b1-4)GlcNAc
# Outline: as §1
# [11] = molecular target: Neu5Ac(a2-3)Gal(b1-3)GlcNAc(b1-2)[Neu5Ac(a2-3)Gal(b1-3)GlcNAc(b1-4)]Man(a1-6)[Neu5Ac(a2-3)Gal(b1-3)GlcNAc(b1-2)Man(a1-3)]Man(b1-4)GlcNAc(b1-4)GlcNAc
# Outline: as §1
# [12] = molecular target: Neu5Ac(a2-3)Gal(b1-3)GlcNAc(b1-3)GalNAc
# Outline: as §1
# [13] = molecular target: Neu5Ac(a2-3)Gal(b1-3)GlcNAc6S
# Outline: as §1
# [14] = molecular target: Neu5Ac(a2-3)Gal(b1-3)[Fuc(a1-4)]GlcNAc(b1-3)Gal(b1-4)[Fuc(a1-3)]GlcNAc
# Outline: as §1
# [15] = molecular target: Neu5Ac(a2-3)Gal(b1-3)[Neu5Ac(a2-6)]GlcNAc(b1-3)[Fuc(a1-3)[Gal(b1-4)]GlcNAc(b1-6)]Gal(b1-4)Glc
# Outline: as §1
# [16] = molecular target: Neu5Ac(a2-3)Gal(b1-3)]Neu5Ac(a2-3)Gal(b1-4)]GlcNAc
# Outline: as §1
# [17] = molecular target: Neu5Ac(a2-3)Gal(b1-4)GlcNAc(b1-2)[Neu5Ac(a2-3)Gal(b1-4)GlcNAc(b1-4)]Man(a1-3)[GlcNAc(b1-4)][Neu5Ac(a2-3)Gal(b1-4)GlcNAc(b1-2)[Neu5Ac(a2-3)Gal(b1-4)GlcNAc(b1-6)]Man(a1-6)]Man(b1-4)GlcNAc(b1-4)GlcNAc
# Outline: as §1
# [18] = molecular target: Neu5Ac(a2-3)Gal(b1-4)GlcNAc(b1-3)Gal(b1-4)[Fuc(a1-3)]GlcNAc
# Outline: as §1
# [19] = molecular target: Neu5Ac(a2-3)Gal(b1-4)GlcNAc(b1-3)GalNAc
# Outline: as §1
# [20] = molecular target: Neu5Ac(a2-3)GalNAc(b1-4)GlcNAc
# Outline: as §1
# [21] = molecular target: Neu5Ac(a2-8)Neu5Ac(a2-3)Gal(b1-3)GalNAc(b1-4)[Neu5Ac(a2-3)]Gal(b1-4)Glc
# Outline: as §1
# [22] = molecular target: Neu5Ac(a2-8)Neu5Gc(a2-3)Gal(b1-4)GlcNAc
# Outline: as §1
# Neu5Gc(a2-3)Gal(b1-4)Glc = molecular target: Neu5Gc(a2-3)Gal(b1-4)Glc
# Outline: as §1
binder,measurement,setting,value
B1,glycan array binding signal (z-score),[1],-0.203
same,glycan array binding signal (z-score),GlcNAc(b1-3)Gal(b1-4)Glc,-0.196
same,glycan array binding signal (z-score),[2],3.73
same,glycan array binding signal (z-score),[3],4.24
same,glycan array binding signal (z-score),[4],3.78
same,glycan array binding signal (z-score),[5],1.62
same,glycan array binding signal (z-score),[6],4.73
same,glycan array binding signal (z-score),[7],-0.338
same,glycan array binding signal (z-score),[8],3.83
same,glycan array binding signal (z-score),GlcNAc(b1-6)GalNAc,1.1
same,glycan array binding signal (z-score),[9],-0.455
same,glycan array binding signal (z-score),[10],-0.336
same,glycan array binding signal (z-score),Man(b1-4)GlcNAc,-0.3
same,glycan array binding signal (z-score),[11],-0.439
same,glycan array binding signal (z-score),[12],-0.385
same,glycan array binding signal (z-score),[13],-0.204
same,glycan array binding signal (z-score),[14],-0.305
same,glycan array binding signal (z-score),[15],-0.416
same,glycan array binding signal (z-score),[16],-0.242
same,glycan array binding signal (z-score),[17],-0.351
same,glycan array binding signal (z-score),[18],-0.398
same,glycan array binding signal (z-score),[19],-0.339
same,glycan array binding signal (z-score),[20],-0.24
same,glycan array binding signal (z-score),[21],-0.287
same,glycan array binding signal (z-score),[22],-0.48
same,glycan array binding signal (z-score),Neu5Gc(a2-3)Gal(b1-4)Glc,-0.447
